Values joined by “and” are separate entries in the source; they are usually repeats but may differ in a detail not shown here. Equal entries are not always repeated. Results filed as inconclusive are left out. Where a call stands in place of a potency, no number is given. Some structures have more than one record in an assay (separate samples or runs), and their calls can disagree. Active and inactive are the calls of the source. Unless noted, the call rests on the fitted dose curve; in most records, active means well fitted curve in the direction sought with a large enough effect in the repeat runs; inconclusive means weak or mixed curves; inactive means no such curve, though single readings can be large; an effect the other way counts as inactive or inconclusive.
Legend:
[1] = qHTS assay to identify small molecule antagonists of the glucocorticoid receptor (GR) signaling pathway - cell viability counter screen (AID 720693); further: nearly all actives have a fitted effect of over 55% in size; further: potency means the concentration at half of the fitted maximal effect
[2] = qHTS assay for identifying genotoxic compounds that show differential cytotoxicity against isogenic chicken DT40 cell lines with known DNA damage response pathways - wild type cell line (AID 743012); further: nearly all actives have a fitted effect of over 60% in size; further: potency means the concentration at half of the fitted maximal effect
Procedure, shortened: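 Using parental DT40 (300 cells/well), compounds delivered in DMSO incubate 40 h at 37 C/5% CO2. CellTiter-Glo reagent then stands 30 min at room temperature, and luminescence gives cell viability.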

[3] = qHTS assay for identifying genotoxic compounds that show differential cytotoxicity against isogenic chicken DT40 cell lines with known DNA damage response pathways - Rev3 mutant cell line (AID 743014); further: nearly all actives have a fitted effect of over 55% in size; further: potency means the concentration at half of the fitted maximal effect
[4] = qHTS assay for identifying genotoxic compounds that show differential cytotoxicity against isogenic chicken DT40 cell lines with known DNA damage response pathways - Rad54/Ku70 mutant cell line (AID 743015); further: nearly all actives have a fitted effect of over 60% in size; further: potency means the concentration at half of the fitted maximal effect
[5] = qHTS assay to identify small molecule antagonists of the androgen receptor (AR) signaling pathway - cell viability counter screen (AID 743033; further: nearly all actives have a fitted effect of over 45% in size; further: potency means the concentration at half of the fitted maximal effect)
[6] = target: Androgen receptor (Homo sapiens) (UniProt P10275); experiment: qHTS assay to identify small molecule antagonists of the androgen receptor (AR) signaling pathway (AID 743035; active means well fitted inhibition curve with a large enough effect in the signal ratio in the repeat runs, not every such curve was filed as active; the % refers to the signal ratio; further: potency means the concentration at half of the fitted maximal effect)
Sequence of Androgen receptor (Homo sapiens) (P10275 whole entry, looked up): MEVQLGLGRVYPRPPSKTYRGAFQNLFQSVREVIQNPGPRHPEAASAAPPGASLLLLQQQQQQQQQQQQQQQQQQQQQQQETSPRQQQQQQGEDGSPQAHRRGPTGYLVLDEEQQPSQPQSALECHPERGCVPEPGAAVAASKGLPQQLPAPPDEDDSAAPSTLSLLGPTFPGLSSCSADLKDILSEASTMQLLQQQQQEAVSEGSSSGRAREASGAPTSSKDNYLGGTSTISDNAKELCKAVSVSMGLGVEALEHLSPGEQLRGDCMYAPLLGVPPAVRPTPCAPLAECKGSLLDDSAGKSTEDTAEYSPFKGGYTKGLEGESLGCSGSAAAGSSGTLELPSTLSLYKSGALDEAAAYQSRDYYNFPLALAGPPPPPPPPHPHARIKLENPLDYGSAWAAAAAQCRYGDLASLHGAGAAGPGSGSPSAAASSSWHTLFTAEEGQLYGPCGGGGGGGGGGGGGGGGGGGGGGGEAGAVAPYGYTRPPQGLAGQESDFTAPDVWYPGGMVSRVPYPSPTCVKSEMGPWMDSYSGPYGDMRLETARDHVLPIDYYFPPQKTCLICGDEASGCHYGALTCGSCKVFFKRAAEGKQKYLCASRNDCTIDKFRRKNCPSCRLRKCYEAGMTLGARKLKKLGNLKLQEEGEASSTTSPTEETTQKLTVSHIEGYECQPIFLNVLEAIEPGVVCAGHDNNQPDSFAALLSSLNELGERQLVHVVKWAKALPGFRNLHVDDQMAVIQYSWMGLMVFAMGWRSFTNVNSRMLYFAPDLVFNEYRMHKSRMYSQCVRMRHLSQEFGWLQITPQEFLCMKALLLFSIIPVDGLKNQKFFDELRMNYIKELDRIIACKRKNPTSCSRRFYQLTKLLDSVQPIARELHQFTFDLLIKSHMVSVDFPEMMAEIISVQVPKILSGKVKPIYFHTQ
Procedure, shortened: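 Using qHTS, AR-UAS-bla GripTite HEK293 cells received compound, then R1881, and were cultured 16 h at 37C/5% CO2 before a 2 h room-temperature LiveBLAzer B/G FRET substrate step and fluorescence measurement.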

[7] = target: Androgen receptor (Homo sapiens) (UniProt P10275); experiment: qHTS assay to identify small molecule agonists of the androgen receptor (AR) signaling pathway (AID 743036; active means well fitted activation curve with a large enough effect in the signal ratio in the repeat runs, with a control signal flat, not every such curve was filed as active; the % refers to the signal ratio)
Procedure, shortened: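 Screening used 2,000 AR-bla HEK293 cells per well, treated 16 h at 37C with test compounds in DMSO alongside positive and DMSO-only controls; beta-lactamase activity was then read by LiveBLAzer B/G FRET fluorescence after 2 h at room temperature.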

[8] = target: Androgen receptor (Homo sapiens) (UniProt P10275); experiment: qHTS assay to identify small molecule agonists of the androgen receptor (AR) signaling pathway using the MDA cell line (AID 743040; further: nearly all actives have a fitted effect of over 20% in size; further: potency means the concentration at half of the fitted maximal effect)
Procedure, shortened: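 After a 5 h incubation at 37C and 0% CO2, MDA-kb2 reporter cells were dosed with compounds in DMSO and kept 16 h under the same conditions. Luciferase activity was then read as luminescence with ONE-Glo.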

[9] = qHTS assay to identify small molecule antagonists of the androgen receptor (AR) signaling pathway using the MDA cell line - cell viability counter screen (AID 743041; further: nearly all actives have a fitted effect of over 45% in size)
Procedure, shortened: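 R1881-driven MDA-kb2 AR-luc cells, 3,000/well, were dosed with library compounds for 16 h; cell health came from CellTiter-Fluor fluorescence in the reporter wells.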

[10] = target: Androgen receptor (Homo sapiens) (UniProt P10275); experiment: qHTS assay to identify small molecule antagonists of the androgen receptor (AR) signaling pathway using the MDA cell line (AID 743042; further: nearly all actives have a fitted effect of over 55% in size; further: potency means the concentration at half of the fitted maximal effect)
Procedure, shortened: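 Antagonist mode: compounds plus R1881 agonist added to MDA-kb2 AR-luc cells, incubated 16 h at 37C. Luciferase reporter luminescence quantified, with multiplexed CellTiter-Fluor readout for cell viability.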

SMILES	Potency [1]	Potency [2]	Potency [3]	Potency [4]	Potency [5]	Potency [6]	Potency [7]	Potency [8]	Potency [9]	Potency [10]
CC[C@H]1OC(=O)[C@H](C)C(=O)[C@H](C)[C@@H](O[C@@H]2O[C@H](C)C[C@H](N(C)C)[C@H]2O)[C@](C)(OC)C[C@@H](C)C(=O)[C@H](C)[C@H]2N(CCCCn3cnc(-c4cccnc4)c3)C(=O)O[C@]12C	inactive	4.22 µM (active)	5.96 µM (active) and inactive	6.68 µM (active)	inactive					
CN[C@@H]1[C@@H](O[C@H]2O[C@H](CO)[C@@H](N)[C@H](O)[C@H]2O)O[C@H]2C[C@@H](N)[C@@H](O[C@H]3[C@H](O)[C@@H](O)[C@H](N)C[C@@H]3N)O[C@@H]2[C@@H]1O	inactive	inactive	inactive	inactive	inactive	inactive	inactive	inactive	inactive	inactive
C=C1[C@@H]2CC[C@@H](C2)C1(C)C	inactive	inactive	inactive	inactive	inactive					
CC(=O)OCC1=C(C(=O)O)N2C(=O)[C@@H](NC(=O)Cc3ccccc3)[C@H]2SC1	inactive	inactive	inactive	inactive	inactive	inactive	inactive	inactive	inactive	inactive
Cc1cc(C(=O)NCCc2ccc(S(=O)(=O)NC(=O)NN3CCCCCC3)cc2)no1	inactive	inactive	inactive	inactive	inactive	inactive	inactive	inactive	inactive	inactive
CCCCCCCCCC[N+](C)(CCCCCCCCCC)CCC[Si](OC)(OC)OC	inactive	5.45 µM (active)	7.7 µM (active)	7.7 µM (active)						
CC(C)OC(=O)Nc1ccc2nc(-c3cscn3)[nH]c2c1	inactive	1.68 µM (active)	1.88 µM (active)	2.37 µM (active)	inactive	4.25 µM (active)		inactive	inactive	inactive
C=C1C(CCl)(CCl)C2(Cl)C(Cl)C(Cl)C1(Cl)C2(Cl)Cl (stereo not drawn)	13.4 µM (active)	4.73 µM (active) and 30.3 µM (active)	2.98 µM (active) and 4.28 µM (active)	5.96 µM (active) and 17 µM (active)	inactive and 54.3 µM (active)	34.3 µM (active)		inactive	inactive	26.6 µM (active)
NC(N)=NCc1cccc(I)c1	inactive	5.96 µM (active) and 8.41 µM (active)	8.41 µM (active) and 11.9 µM (active)	6.68 µM (active) and 7.5 µM (active)	inactive					
Cc1cc(F)ccc1-c1cc(N2CC[C@@H](O)[C@H]2CO)ncc1N(C)C(=O)C(C)(C)c1cc(C(F)(F)F)cc(C(F)(F)F)c1	17.1 µM (active)	12 µM (active)	8.5 µM (active)	10.7 µM (active)	30.4 µM (active)	15.3 µM (active)		inactive		33.8 µM (active)
CCC[C@@H]1C[C@@H](C(=O)N[C@@H]([C@H]2O[C@H](SC)[C@H](OP(=O)(O)O)[C@@H](O)[C@H]2O)[C@H](C)Cl)N(C)C1	inactive	inactive	inactive	inactive	inactive	inactive	inactive	inactive	inactive	inactive
CCOc1ccc([N+](=O)[O-])cc1	35.2 µM (active)	62 µM (active)	31.1 µM (active)	43.9 µM (active)	inactive					
Oc1ccc(Cl)c2c1CCC2	inactive	inactive	inactive	inactive	inactive	inactive	inactive	inactive	inactive	inactive
O=C(O)Cc1nn(Cc2ccc(Br)cc2F)c(=O)c2ccccc12	inactive	inactive	inactive	inactive	inactive	inactive	inactive	inactive	inactive	inactive
CC(C)NCC1CCc2cc(CO)c([N+](=O)[O-])cc2N1 (stereo not drawn)	inactive	inactive	inactive	inactive	inactive	inactive	inactive	inactive	inactive	inactive
CCN1CCCC1CNC(=O)c1cc(S(=O)(=O)CC)ccc1OC (stereo not drawn)	inactive	inactive	inactive	inactive	inactive	inactive	inactive	inactive	inactive	inactive
Nc1c(CC(=O)O)cccc1C(=O)c1ccccc1	inactive	inactive	inactive	inactive	inactive	inactive		inactive	inactive	inactive

SMILES	Potency [1]	Potency [2]	Potency [3]	Potency [4]	Potency [5]	Potency [6]	Potency [7]	Potency [8]	Potency [9]	Potency [10]
CO/N=C(\C(=O)N[C@@H]1C(=O)N2C(C(=O)O)=C(C[N+]3(C)CCCC3)CS[C@H]12)c1csc(N)n1	inactive	inactive	inactive	inactive	inactive	inactive		inactive	inactive	inactive
CCOc1cc(CC(=O)N[C@@H](CC(C)C)c2ccccc2N2CCCCC2)ccc1C(=O)O	inactive	inactive	inactive	inactive	inactive	inactive	inactive	11.4 µM (active)	inactive	inactive
C[C@@H]1C(=O)NC2=Nc3cccc(Cl)c3CN21	inactive	inactive	inactive	inactive	inactive	inactive	inactive	inactive	inactive	inactive
Cc1cc(=O)c(C(=O)N[C@@H](C(=O)N[C@@H]2C(=O)N3C(C(=O)O)=C(CSc4nnnn4C)CS[C@H]23)c2ccc(O)cc2)c[nH]1	inactive	inactive	inactive	inactive	inactive	inactive	inactive	inactive	inactive	inactive
O=C(O)/C=C/C(O)c1ccc(Cl)cc1 (stereo not drawn)	inactive	inactive	inactive	inactive	inactive	inactive		inactive	inactive	inactive
CC1(C)C[C@@H]1C(=O)N/C(=C\CCCCSC[C@H](N)C(=O)O)C(=O)O	inactive	inactive	inactive	inactive	inactive	inactive	inactive	inactive	inactive	inactive
CC1(C)CCC(NC(=O)[C@@H](N)CCC(=O)O)CC1	inactive	inactive	inactive	inactive	inactive	inactive	inactive	inactive	inactive	inactive
CCc1ncnc2cc(OC)c(OC)cc12	inactive	inactive	inactive	inactive	inactive	inactive		inactive	inactive	inactive
CC1=C(/C=C/C(C)=C/C=C/C(C)=C/C=C/C=C(C)/C=C/C=C(C)/C=C/C2=C(C)CCCC2(C)C)C(C)(C)CCC1	inactive	inactive	inactive	inactive	inactive	inactive	inactive	inactive	inactive	inactive
CC(C)(Oc1ccc(C2CCCc3ccccc32)cc1)C(=O)O (stereo not drawn)	inactive	inactive	inactive	inactive	inactive	inactive	inactive	inactive	inactive	inactive
CN(C)CCc1c[nH]c2ccc(Cn3cncn3)cc12	inactive	inactive	inactive	inactive	inactive	inactive	inactive	inactive	inactive	inactive
C[N+](C)(C)CCOP(=O)(O)OP(=O)([O-])OC[C@H]1O[C@@H](n2ccc(N)nc2=O)[C@H](O)[C@@H]1O	inactive	inactive	inactive	inactive	inactive	inactive	inactive		inactive	inactive
O=C1C2CC3CC1CC(O)(C3)C2	inactive	inactive	inactive	inactive	inactive	inactive	inactive	inactive	inactive	inactive
NCCCC[C@H](NC(=O)[C@@H]1CCCN1C(=O)[C@@H]1CSSC[C@H](N)C(=O)N[C@@H](Cc2ccc(O)cc2)C(=O)N[C@@H](Cc2ccccc2)C(=O)N[C@@H](CCC(N)=O)C(=O)N[C@@H](CC(N)=O)C(=O)N1)C(=O)NCC(N)=O	inactive	inactive	inactive	inactive	inactive	inactive	inactive	inactive	inactive	inactive
C/C=C/C1=C(C(=O)O)N2C(=O)[C@@H](NC(=O)[C@H](N)c3ccc(O)cc3)[C@H]2SC1	inactive	inactive	inactive	inactive	inactive	inactive		inactive	inactive	inactive
NC(N)=NCC1COC2(CCCCC2)O1 (stereo not drawn)	inactive	inactive	inactive	inactive	inactive	inactive		inactive	inactive	inactive
